Reference: PubChem BioAssay AID651815 (National Center for Advancing Translational Sciences (NCATS), 2012)
Screen size: about 2,100 compounds; about 1,100 (52%) were called active. Roughly 29% stayed inconclusive and do not appear here. Calls come from the whole dose curve; as a rule, active = well fitted inhibition curve with a large enough effect; inconclusive = small, poorly fitted or top-dose-only effect; inactive = no such curve, though single readings can be large or run the other way. The set was probably picked from earlier hits. This is one part of the list.
Note: nearly all actives have a fitted effect of over 65% in size.
Potency is the fitted concentration of half-maximal effect.

Each molecule was assayed against DNA dC->dU-editing enzyme APOBEC-3F (Homo sapiens) (UniProt Q8IUX4) (assay: qHTS for inhibitors of Vif-A3F interactions: Cherry picks counterscreen). Settings: HeLa A3F-eYFP/Vif cells, eYFP fluorescence, 24 h; series mostly up to 46.1 µM.
Sequence of DNA dC->dU-editing enzyme APOBEC-3F (Homo sapiens) (Q8IUX4 whole entry, looked up): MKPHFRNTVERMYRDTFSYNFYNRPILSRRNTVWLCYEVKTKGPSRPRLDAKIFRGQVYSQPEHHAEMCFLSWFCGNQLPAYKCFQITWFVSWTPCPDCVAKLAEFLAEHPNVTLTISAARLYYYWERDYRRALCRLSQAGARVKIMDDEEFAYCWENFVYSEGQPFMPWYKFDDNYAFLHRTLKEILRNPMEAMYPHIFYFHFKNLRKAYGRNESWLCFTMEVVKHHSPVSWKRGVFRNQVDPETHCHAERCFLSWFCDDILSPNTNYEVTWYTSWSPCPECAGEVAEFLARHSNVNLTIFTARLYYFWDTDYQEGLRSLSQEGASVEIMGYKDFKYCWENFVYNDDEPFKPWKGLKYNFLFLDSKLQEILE
Summary of the method: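 HeLa cells stably expressing A3F-eYFP and Vif, cultured overnight, then treated 24 h at 37 degrees C with compounds at several concentrations; yellow fluorescence (488 nm Ex/500-530 nm Em) imaged on Acumen; MG132 positive control.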
`COc1ccc(OC)c(CNc2nc3ccc(C)cc3n3nnnc23)c1` was tested, and the Potency was 8.2 µM (active).
In the case of `CCn1cc(/C=C/c2cc[n+](C)cc2)c2ccccc21`, the Potency is reported as 0.0498 µM (active).
`CC[n+]1c(/C=C/Nc2ccccc2)oc2ccccc21` was tested, and the Potency was 18.4 µM (active).
`CCN(CC)c1nc(C)c(C(=S)Nc2cc([N+](=O)[O-])ccc2Cl)s1` was tested, and the Potency was “inactive”.
In the case of `Cc1ccc2[nH]cc(/C=C/c3cc[n+](C)cc3)c2c1`, the Potency is reported as 6.27 µM (active).
With `Cc1cc(C)nc(Nc2nc(C(N)Cc3ccccc3)cs2)n1` (stereo not given) the Potency was 14 µM (active).
For `CCOC(=O)CCc1ccc(NC(=O)/C=C/c2ccc([N+](=O)[O-])o2)cc1`, the Potency was 20.6 µM (active).
For `O=C(Nc1nc(-c2ccccn2)cs1)C1CCCC1`, the Potency was “inactive”.
`CCN1/C(=C/C=C2/SC(=Nc3cccc4ncccc34)N(C)C2=O)Sc2ccccc21` was tested, and the Potency was 2.31 µM (active).
`O=S(=O)([N-]c1nc2ccccc2nc1-[n+]1ccc(-c2ccncc2)cc1)c1ccccc1` was tested, and the Potency was 18.4 µM (active).
`COc1cc(-c2cnc3c(NC(C)=O)cc(-c4ccccc4CN(C)C)cn23)cc(OC)c1OC` was tested, and the Potency was 12.5 µM (active).
For `COc1cccc(/C=N/NC(=O)c2[nH]nc3c2CCc2ccccc2-3)c1`, the Potency was 2.5 µM (active).
In the case of `COc1ccc(C(=O)c2sc3nc4c(c(C(F)(F)F)c3c2N)CN(C(C)=O)CC4)cc1OC`, the Potency is reported as 23.1 µM (active).
With `CN1C2=CC=CC=CC2=[N+](C)C12C([N+](=O)[O-])=CC(=[N+]([O-])[O-])C=C2[N+](=O)[O-]` (stereo not given) the Potency was 12.5 µM (active).
For `Cc1ccc(/C(C#N)=C\c2ccc(N3CCOCC3)o2)cc1`, the Potency was 15.8 µM (active).
For `COc1ccc(/C=N/NC(=O)c2cccnc2)cc1CSc1ccccn1`, the Potency was 3.14 µM (active).
`Cc1cc(OCC(=O)Nc2nnc(C3CC3)s2)ccc1Cl` was tested, and the Potency was “inactive”.
In the case of `COc1cc(C=C2C(=O)c3ccccc3C2=O)cc(OC)c1OC`, the Potency is reported as “inactive”.
With `c1ccc2[nH]c(NN=C3CCCCCC3)nc2c1` the Potency was “inactive”.
With `N#Cc1c(C(F)(F)F)cc(-c2cccs2)nc1SCC(=O)Nc1cccc(C(F)(F)F)c1` the Potency was 20.6 µM (active).
With `N#C/C(=C\c1cccnc1)c1nc2ccccc2[nH]1` the Potency was 14 µM (active).
In the case of `Cc1[nH]c2ccccc2c1/C=C/C(=O)c1ccccc1`, the Potency is reported as 23.1 µM (active).
In the case of `O=C1S/C(=C/c2ccc(N3CCOCC3)o2)C(=O)N1Cc1c(F)cccc1Cl`, the Potency is reported as 2.23 µM (active).
`CCCCN1C(=O)C2Cc3c([nH]c4ccccc34)CN2C1=S` (stereo not given) was tested, and the Potency was 15.8 µM (active).
In the case of `COc1cc(C(=O)NCC(=O)N2CCN(S(=O)(=O)c3cc(C)ccc3C)CC2)cc(OC)c1OC`, the Potency is reported as 3.96 µM (active).
With `CO/N=C\CC(=O)Nc1ccc(Oc2ccccc2)cc1` the Potency was 1.98 µM (active).
With `COc1cc(OC)cc(C(=O)Nc2ccc(N3CCN(C(=O)c4cccs4)CC3)cc2)c1` the Potency was 7.9 µM (active).
For `O=C(NC(=S)N1CCN(C2CCCCC2)CC1)c1ccccc1`, the Potency was “inactive”.
With `Cc1ccc(NC(=O)CSc2nc3ccc(Nc4nc(N5CCOCC5)nc(N5CCOCC5)n4)cc3s2)cc1` the Potency was 20.6 µM (active).
With `Nc1cccc(CCc2nc3cc4ccccc4cc3[nH]2)c1` the Potency was 4.44 µM (active).
For `CC1=C(C(=O)Nc2cccc(F)c2)C(c2ccsc2)C2=C(CC(C)(C)CC2=O)N1` (stereo not given), the Potency was 2.8 µM (active).
In the case of `CCC(=O)Nc1nonc1-c1nc2ccccc2n1Cc1ccccc1`, the Potency is reported as 17.7 µM (active).
For `CN(C)c1ccc(/C=N/NC(=O)c2ccccc2Cl)cc1`, the Potency was 3.53 µM (active).
For `CCOc1ccc2nc(NC(=O)c3nc(SC(C)C)ncc3Cl)sc2c1`, the Potency was 11.6 µM (active).
In the case of `Cn1c(N)c(-c2ccccc2)c2ccc([N+](=O)[O-])cc2c1=O`, the Potency is reported as 14 µM (active).
In the case of `COc1cccc(C2=CC(c3cccs3)n3nnnc3N2)c1` (stereo not given), the Potency is reported as 5.59 µM (active).
In the case of `O=c1[nH]c(CN2CCN(c3ccccc3)CC2)nc2scc(-c3ccccc3)c12`, the Potency is reported as 16.4 µM (active).
For `CN(C)c1ccc(/C=C/c2ccnc3ccccc23)cc1`, the Potency was 18.4 µM (active).
`CC(C)N1CCc2c(sc(NC(=O)c3cc4cc([N+](=O)[O-])ccc4s3)c2C(N)=O)C1` was tested, and the Potency was 23.1 µM (active).
For `Cc1cc(NC(=O)/C(C#N)=C\c2ccc(-c3ccc(SC(F)F)cc3)o2)n(-c2ccccc2)n1`, the Potency was 8.2 µM (active).
In the case of `CC(=O)c1sc(N/N=C\c2c(O)ccc3ccccc23)nc1C`, the Potency is reported as 14 µM (active).
`N#CC(C(=S)Nc1ccccc1)c1nc2ccccc2[nH]1` (stereo not given) was tested, and the Potency was “inactive”.
For `CCCN1C(=O)S/C(=C\c2ccc(N3CCOCC3)o2)C1=O`, the Potency was 3.96 µM (active).
For `COc1ccc(N=Cc2oc3ccc4ccccc4c3c2O)cc1`, the Potency was 9.2 µM (active).
In the case of `Cn1ccnc1Sc1nc2ccccc2nc1NS(=O)(=O)c1ccccc1`, the Potency is reported as 16.4 µM (active).
With `COc1ccc(C(=O)c2ccc(OC)c(OC)c2OC)cc1` the Potency was 6.27 µM (active).
In the case of `CCc1ccc(N=Nc2ccc(O)c3[nH]cnc23)cc1`, the Potency is reported as 8.2 µM (active).
With `CCOC(=O)c1ccc(Nc2nc3ccccc3nc2NS(=O)(=O)c2ccc(Cl)cc2)cc1` the Potency was 14.6 µM (active).
`CCCCN(CCC(=O)O)c1ccc(/C=C/c2ccnc3ccccc23)cc1` was tested, and the Potency was 18.4 µM (active).
With `CC1=CC(C)(C)NC(=S)N1c1ccc2ccccc2c1` the Potency was “inactive”.
For `COc1ccc(C(=O)Nc2sc3c(c2C#N)CCN(C(C)=O)C3)cc1`, the Potency was 9.94 µM (active).
In the case of `Cc1sc2nc(CSCC(=O)Nc3ccccc3C#N)[nH]c(=O)c2c1C`, the Potency is reported as “inactive”.
For `Cc1ccc2c(/C=C/c3c[nH]c4ccccc34)ccnc2c1C`, the Potency was 8.2 µM (active).
With `CC(=O)Nc1ccc2c(c1)Cc1ccc(Cl)cc1-2` the Potency was “inactive”.
For `O=C(N=c1ccn(-c2nc3ccccc3nc2NS(=O)(=O)c2ccccc2)cc1)c1cccs1`, the Potency was “inactive”.
`O=C(N/N=C/c1cccc2ccccc12)c1n[nH]c2c1CCCC2` was tested, and the Potency was 1.98 µM (active).
For `COc1ccc(S(=O)(=O)Nc2cccc3ccccc23)cc1`, the Potency was 10.3 µM (active).
With `CC(=O)n1c2ccccc2c2nc3ccccc3nc21` the Potency was 5.8 µM (active).
In the case of `COc1cc(/C=N/Nc2cc(C)nc(NS(=O)(=O)c3ccccc3)n2)ccc1O`, the Potency is reported as “inactive”.
In the case of `C(=Cc1c[nH]c2ccccc12)c1ccc2ccccc2n1`, the Potency is reported as 18.4 µM (active).
In the case of `COc1cc(SC)ccc1C(=O)N1CCN(c2ccccc2OC)CC1`, the Potency is reported as 3.53 µM (active).
For `Cc1ccc(CNC(=O)c2ccc3c(c2)NC(=O)C(CS(=O)(=O)Cc2cccc(C)c2)N3)cc1` (stereo not given), the Potency was 18.4 µM (active).
For `Cc1ccc(NC(=O)CSc2n[nH]c(-c3ccccn3)n2)cc1`, the Potency was “inactive”.
`N#C/C=C/N1CCN(C(=O)c2ccco2)CC1` was tested, and the Potency was “inactive”.
With `COc1cccc2nccc(/C=C/c3ccc(N(C)C)cc3)c12` the Potency was 20.6 µM (active).
For `C/C(=N\NC(=O)c1cc(-c2ccncc2)nc2ccccc12)c1ccc(N2CCOCC2)cc1`, the Potency was “inactive”.
In the case of `O=C1c2cccc3c(N4CCCCC4)ccc(c23)C(=O)N1CCO`, the Potency is reported as 17.7 µM (active).
`N#C/C(N=Nc1ccccc1O)=N\Nc1ccccc1O` was tested, and the Potency was 5.17 µM (active).
In the case of `COc1ccc(-n2nnnc2-c2cccc(OC)c2)cc1`, the Potency is reported as 1.25 µM (active).
In the case of `COc1cc2c(cc1OC)CN(C(=O)/C=C/c1cccs1)CC2`, the Potency is reported as 2.8 µM (active).
For `CCSc1ncc(Cl)c(C(=O)N2CCN(c3ccccc3OC)CC2)n1`, the Potency was 2.06 µM (active).
`CC1=C(n2nnc3ccccc32)C(c2ccccc2)C(C#N)=C(N)O1` (stereo not given) was tested, and the Potency was “inactive”.
`CN(C)c1ccc(/C=C/C(=O)c2c(O)c3ccccc3oc2=O)cc1` was tested, and the Potency was 4.11 µM (active).
In the case of `COc1ccc(S(=O)(=O)Nc2cccc(-c3ccc4nncn4n3)c2)cc1F`, the Potency is reported as 1.98 µM (active).
For `COc1ccc(C(=O)c2sc3nc(C)cc(-c4cccs4)c3c2N)cc1`, the Potency was 20.6 µM (active).
With `Nc1c(C(=O)c2ccccc2)sc2nsc(SCCN3CCOCC3)c12` the Potency was 7.31 µM (active).
For `O=C(NC(=S)N1CCN(c2ccccn2)CC1)c1ccccc1`, the Potency was “inactive”.
For `COc1cc2c(cc1OC)CN(C(=O)c1cc(=O)c3ccccc3o1)CC2`, the Potency was 11.2 µM (active).
For `O=c1oc2cc(O)ccc2cc1-c1nc(-c2ccc(Cl)c(Cl)c2)cs1`, the Potency was 2.06 µM (active).
`CCc1cc(/C=C/c2ccnc3ccccc23)ccc1N(C)C` was tested, and the Potency was 20.6 µM (active).
For `Cc1cc(/C=C2\SC(=S)N(Cc3ccco3)C2=O)c(C)n1-c1ccccc1`, the Potency was 23.1 µM (active).
In the case of `CCOC(=O)c1c(NC(=O)c2ccc(S(=O)(=O)N3CCC(C)CC3)cc2)sc2c1CCN(C)C2`, the Potency is reported as 18.4 µM (active).
In the case of `CCCSc1ncc(Cl)c(C(=O)Nc2sc3c(c2C(N)=O)CCCC3)n1`, the Potency is reported as 18.4 µM (active).
`O=C(/C=C/c1ccc([N+](=O)[O-])o1)NNC(=O)c1ccc(F)cc1` was tested, and the Potency was 2.8 µM (active).
With `CCCCn1c(N)c(N(CCC(C)C)C(=O)c2ccc([N+](=O)[O-])o2)c(=O)[nH]c1=O` the Potency was “inactive”.
In the case of `N#Cc1sc2nc(-c3cccs3)cc(-c3ccc(Cl)cc3)c2c1N`, the Potency is reported as 12.5 µM (active).
`CC[n+]1ccccc1/C=C/c1ccc(N(C)C)cc1` was tested, and the Potency was 23.1 µM (active).
With `COc1cc2nc(/C=C/c3ccc(N(C)C)cc3)sc2cc1SC` the Potency was 11.6 µM (active).
For `Clc1ccc(/C=N/NC2=Nc3cccc4cccc2c34)cc1`, the Potency was 18.4 µM (active).
`COc1cc(C(=O)N/N=C(\C)c2ccccn2)cc(OC)c1OC` was tested, and the Potency was 0.559 µM (active).
For `CC(C)n1cc(NC(=O)c2cc(-c3ccccc3)on2)cn1`, the Potency was 3.53 µM (active).
With `CC(C)(C)c1ccc(Oc2ccc(NC(=O)c3ccccc3C(=O)O)cn2)cc1` the Potency was “inactive”.
In the case of `CCOC(=O)/C=c1\s/c(=C\c2ccccc2C)c(=O)n1CC(=O)NCc1ccc2c(c1)OCO2`, the Potency is reported as 14 µM (active).
With `Cc1cccc2c(=O)n3c(cc12)-c1[nH]c2ccccc2c1CC3` the Potency was 16.4 µM (active).
In the case of `COc1ccc(NC(=O)C2Cc3c(-c4cccc(C(C)=O)c4)ccnc3O2)cn1` (stereo not given), the Potency is reported as 3.14 µM (active).
